Data: ChEMBL document CHEMBL3988442, “University of Dundee, Small-Polar-MMV Screening Library” (2021)

What follows are molecules tested against AMP-activated protein kinase, AMPK (Homo sapiens) (UniProt P54646+O43741+P54619+Q9UGJ0+Q9Y478+Q13131+Q9UGI9) (assay: AMP-dependent Kinase enzyme assay. An in vitro enzyme assay that detects ADP turnover that is directly proportional to AMPK activity. This uses naive AMPK that is activated during the assay with MK-8722). Conditions: 30 µM.
Assay type: functional
Parameters: scale not given: direction of the effect not stated beside the values

| SMILES | Percent Effect |
| --- | --- |
| CC(C)(C)c1cnc(CN2CCCC2Cn2cccn2)o1 (stereo not drawn) | 6.71% |
| Cc1nc(C)c(C(=O)NCCNC(=O)Cc2ccccc2)s1 | -4.83% |
| CC(C)NC(=O)c1n[nH]c(-n2cnnc2)n1 | -5.08% |
| CC(C)C1CN(C(=O)c2ccc(N3CCCC3)nc2)CCS1 (stereo not drawn) | 0.107% |
| O=C(NC1CC1)[C@@H]1CCO[C@@H]2CCN(Cc3ccsc3)C[C@H]21 | 8.56% |
| Cc1cc(CN(C)C2CCCN(c3cccnn3)C2)on1 (stereo not drawn) | -10.6% |
| CN(Cc1ccc(F)cc1)C(=O)CN1CCOC(Cn2cncn2)C1 (stereo not drawn) | -2.68% |
| CC(C)COC(C)C(=O)NCc1cc(F)cc(F)c1 (stereo not drawn) | 8.53% |
| COCCC(=O)N1CCN(C)c2ncccc2C1 | 1% |
| Cn1cc(N2CCC3(CCN(Cc4nccs4)C3)C2=O)cn1 (stereo not drawn) | 4.13% |
| O=C(CCc1nccs1)N1CCN(c2ccccc2F)CC1 | -1.29% |
| CNC(=O)CCNC(=O)c1cccc(Cn2nc(C)cc2C)c1 | 1.31% |
| Cc1cc(C)cc(OCCC(=O)N2CCCC(n3cncn3)C2)c1 (stereo not drawn) | 0.29% |
| O=C(CSc1ccccc1Cl)NS(=O)(=O)c1ccc2c(c1)OCCO2 | 27.8% |
| O=c1ccc(-c2cccs2)nn1CN1CCCCCC1 | -3.16% |
| O=C(NCCOc1ncc(Cl)cc1Cl)c1ccncc1 | 3.95% |
| COc1cccc(OCC2CCCN(C(=O)c3cnc(C)nc3O)C2)c1 (stereo not drawn) | -1.51% |
| CCc1cccc(NS(=O)(=O)c2cc3c(c(C(=O)O)c2)OCCO3)c1 | -5.84% |
| CC(C)S(=O)(=O)NCC1CCCN(C(=O)c2ccc3c(c2)OCCO3)C1 (stereo not drawn) | 3.11% |
| Cc1cnccc1CN1C[C@@H](O)[C@H](Oc2cccc(F)c2)C1 | 10% |

| SMILES | Percent Effect |
| --- | --- |
| CC1CN(C(=O)NCCCn2cncn2)CCO1 (stereo not drawn) | 1.46% |
| CCCc1nc(CN2CCOC(CNc3cccnn3)C2)cs1 (stereo not drawn) | -3.87% |
| Cc1ccc(NC2CCN(C(=O)c3cccn3C)CC2)nn1 | -16.9% |
| Cc1ccc(CNC(=O)Cn2ncc3c2c(C)nn3C)cc1 | 4.44% |
| O=C(N[C@@H]1CN(Cc2ccccc2)C[C@@H]2CCCO[C@@H]21)C1CC1 | 0.707% |
| Fc1ccc(OCCCN2CCOC(Cn3cncn3)C2)cc1 (stereo not drawn) | 6.98% |
| Cc1cc(C)c(CNC(=O)NCC(O)c2cccc(F)c2)c(=O)[nH]1 (stereo not drawn) | 0.0351% |
| O=C(CCn1ccc2cc(Br)ccc21)NCc1ccc(C(=O)O)cc1 | 11.6% |
| O=C(NCc1ccc(OCC2CC2)nc1)c1c(F)cccc1F | 4.21% |
| CSc1nccn1-c1cccc(C(=O)NCCCN2CCOCC2)c1 | 0.67% |
| CC(C)c1nn(C)c(N(C)C)c1CNCc1ccc2c(c1)OCO2 | -15.5% |
| CC(Oc1ccccc1C(F)(F)F)C(=O)NCC(N)=O (stereo not drawn) | 0.686% |
| O=c1n(CCSCc2ccccc2F)nc2ccccn12 | 0.704% |
| Cc1noc(C)c1C1CCCN1C(=O)CN1CC2(CCNCC2)OC1=O (stereo not drawn) | 4.75% |
| CN(CC1CCCO1)C1CCN(CCc2ccccn2)CC1 (stereo not drawn) | -5.1% |
| N#Cc1cccc(S(=O)(=O)NC(=O)COC2CCCC2)c1 | -4.75% |
| COc1cccc(OCC(=O)NS(=O)(=O)c2ccc(C)s2)c1 | -2.9% |
| Cn1ccnc1-c1ccccc1C(=O)N1CCc2c(nc(N)[nH]c2=O)C1 | 3.19% |
| CN(C)C(=O)CN1C[C@@H]2CC[C@H](C1)N(C(=O)CCn1cncn1)C2 | -3.51% |

Each molecule was assayed against Sialic acid-binding Ig-like lectin 9 (Homo sapiens) (UniProt Q9Y336) (assay: Hs-Siglec9 ALPHAscreen SOP 20170721). Conditions: 10 µM.
Sialic acid-binding Ig-like lectin 9 (Homo sapiens), sequence (Q9Y336 whole entry): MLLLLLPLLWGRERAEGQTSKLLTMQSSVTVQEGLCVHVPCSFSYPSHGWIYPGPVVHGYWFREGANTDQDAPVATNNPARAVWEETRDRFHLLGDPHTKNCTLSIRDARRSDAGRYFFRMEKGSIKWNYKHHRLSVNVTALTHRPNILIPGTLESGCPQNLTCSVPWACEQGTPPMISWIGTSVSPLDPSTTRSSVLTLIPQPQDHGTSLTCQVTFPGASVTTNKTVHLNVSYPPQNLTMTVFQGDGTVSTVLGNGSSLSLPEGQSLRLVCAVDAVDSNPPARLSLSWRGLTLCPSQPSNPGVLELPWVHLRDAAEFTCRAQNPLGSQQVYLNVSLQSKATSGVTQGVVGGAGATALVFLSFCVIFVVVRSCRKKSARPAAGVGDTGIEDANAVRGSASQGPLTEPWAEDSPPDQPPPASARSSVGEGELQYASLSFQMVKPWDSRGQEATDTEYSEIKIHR
Parameters: scale not given: direction of the effect not stated beside the values

| SMILES | Percent Effect |
| --- | --- |
| CC(C)(C)c1cnc(CN2CCCC2Cn2cccn2)o1 (stereo not drawn) | -3.67% |
| Cc1nc(C)c(C(=O)NCCNC(=O)Cc2ccccc2)s1 | 1.88% |
| CC(C)NC(=O)c1n[nH]c(-n2cnnc2)n1 | 5.32% |
| CC(C)C1CN(C(=O)c2ccc(N3CCCC3)nc2)CCS1 (stereo not drawn) | 2.6% |
| O=C(NC1CC1)[C@@H]1CCO[C@@H]2CCN(Cc3ccsc3)C[C@H]21 | 0.445% |
| Cc1cc(CN(C)C2CCCN(c3cccnn3)C2)on1 (stereo not drawn) | -0.639% |
| CN(Cc1ccc(F)cc1)C(=O)CN1CCOC(Cn2cncn2)C1 (stereo not drawn) | -5.85% |
| CC(C)COC(C)C(=O)NCc1cc(F)cc(F)c1 (stereo not drawn) | 10.1% |
| COCCC(=O)N1CCN(C)c2ncccc2C1 | 7.83% |
| Cn1cc(N2CCC3(CCN(Cc4nccs4)C3)C2=O)cn1 (stereo not drawn) | -6.07% |
| O=C(CCc1nccs1)N1CCN(c2ccccc2F)CC1 | -1.48% |
| CNC(=O)CCNC(=O)c1cccc(Cn2nc(C)cc2C)c1 | 2.11% |
| Cc1cc(C)cc(OCCC(=O)N2CCCC(n3cncn3)C2)c1 (stereo not drawn) | 4.17% |
| O=C(CSc1ccccc1Cl)NS(=O)(=O)c1ccc2c(c1)OCCO2 | 4.23% |
| O=c1ccc(-c2cccs2)nn1CN1CCCCCC1 | 2.9% |
| O=C(NCCOc1ncc(Cl)cc1Cl)c1ccncc1 | 4.2% |
| COc1cccc(OCC2CCCN(C(=O)c3cnc(C)nc3O)C2)c1 (stereo not drawn) | 13.5% |
| CCc1cccc(NS(=O)(=O)c2cc3c(c(C(=O)O)c2)OCCO3)c1 | 0.409% |
| CC(C)S(=O)(=O)NCC1CCCN(C(=O)c2ccc3c(c2)OCCO3)C1 (stereo not drawn) | -9.4% |
| Cc1cnccc1CN1C[C@@H](O)[C@H](Oc2cccc(F)c2)C1 | 2.32% |

| SMILES | Percent Effect |
| --- | --- |
| CC1CN(C(=O)NCCCn2cncn2)CCO1 (stereo not drawn) | 3.56% |
| CCCc1nc(CN2CCOC(CNc3cccnn3)C2)cs1 (stereo not drawn) | 5.09% |
| Cc1ccc(NC2CCN(C(=O)c3cccn3C)CC2)nn1 | 19.7% |
| Cc1ccc(CNC(=O)Cn2ncc3c2c(C)nn3C)cc1 | 1.31% |
| O=C(N[C@@H]1CN(Cc2ccccc2)C[C@@H]2CCCO[C@@H]21)C1CC1 | 7.92% |
| Fc1ccc(OCCCN2CCOC(Cn3cncn3)C2)cc1 (stereo not drawn) | 5.51% |
| Cc1cc(C)c(CNC(=O)NCC(O)c2cccc(F)c2)c(=O)[nH]1 (stereo not drawn) | 13.9% |
| O=C(CCn1ccc2cc(Br)ccc21)NCc1ccc(C(=O)O)cc1 | 0.438% |
| O=C(NCc1ccc(OCC2CC2)nc1)c1c(F)cccc1F | -0.689% |
| CSc1nccn1-c1cccc(C(=O)NCCCN2CCOCC2)c1 | -6.16% |
| CC(C)c1nn(C)c(N(C)C)c1CNCc1ccc2c(c1)OCO2 | 1.82% |
| CC(Oc1ccccc1C(F)(F)F)C(=O)NCC(N)=O (stereo not drawn) | -2.42% |
| O=c1n(CCSCc2ccccc2F)nc2ccccn12 | -1.41% |
| Cc1noc(C)c1C1CCCN1C(=O)CN1CC2(CCNCC2)OC1=O (stereo not drawn) | 9.41% |
| CN(CC1CCCO1)C1CCN(CCc2ccccn2)CC1 (stereo not drawn) | 7.51% |
| N#Cc1cccc(S(=O)(=O)NC(=O)COC2CCCC2)c1 | -1.76% |
| COc1cccc(OCC(=O)NS(=O)(=O)c2ccc(C)s2)c1 | -5.56% |
| Cn1ccnc1-c1ccccc1C(=O)N1CCc2c(nc(N)[nH]c2=O)C1 | 4.47% |
| CN(C)C(=O)CN1C[C@@H]2CC[C@H](C1)N(C(=O)CCn1cncn1)C2 | 3.26% |
